Experimental data: the supplement of paper PMC12669032
Unmarked numbers belong to inactive results.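 The calls were made as follows: active = AUC reduced over 20% with Padj below 0.05 in at least 2 of 3 replicates; inactive = otherwise.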

What was measured:
Test in all cases: growth AUC relative to DMSO control (median of replicates) (fraction); higher = more growth (less inhibition), active = hit call of the paper
Details in all cases: 20 µM; 24 h
Akkermansia muciniphila = system: Akkermansia muciniphila
Method in brief: (§1)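 OD600 was recorded every hour for 24 h in anaerobic monocultures of gut bacteria kept at 37 °C in mGAM, seeded at OD600 0.05 and given 20 µM compound in 1% DMSO. The area under each growth curve was scaled to the plate median of solvent-only wells, or to row and column medians for the industrial chemical plate. Before this step, the minimum OD was set to 0. Reported values are medians of three biological replicates run on separate days.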

Bacteroides caccae = system: Bacteroides caccae
Method in brief: as §1

Bacteroides clarus = system: Bacteroides clarus
Method in brief: as §1

Bacteroides dorei = system: Bacteroides dorei
Method in brief: as §1

Bacteroides stercoris = system: Bacteroides stercoris
Method in brief: as §1

[1] = system: Bacteroides thetaiotaomicron
Method in brief: as §1

Bacteroides uniformis = system: Bacteroides uniformis
Method in brief: as §1

[2] = system: Bifidobacterium longum subsp. longum
Method in brief: as §1

Clostridium difficile = system: Clostridium difficile
Method in brief: as §1

Collinsella aerofaciens = system: Collinsella aerofaciens
Method in brief: as §1

SMILES	growth AUC (Akkermansia muciniphila)	growth AUC (Bacteroides caccae)	growth AUC (Bacteroides clarus)	growth AUC (Bacteroides dorei)	growth AUC (Bacteroides stercoris)	growth AUC [1]	growth AUC (Bacteroides uniformis)	growth AUC [2]	growth AUC (Clostridium difficile)	growth AUC (Collinsella aerofaciens)
ClCC(Br)CBr (stereo not given)	0.997	1.04	0.981	0.974	0.996	1	0.957	1	1	0.992
C[C@H]1[C@H](c2ccc(Cl)cc2)SC(=O)N1C(=O)NC1CCCCC1	0.988	0.91	0.965	0.945	1.13	0.952	0.943	0.923	0.987	0.928
N#Cc1c[nH]cc1-c1cccc(Cl)c1Cl	0.905	0.819	0.9	0.871	0.884	0.835	0.816	1.09	0.901	0.935
C=C(C)CN(CC)c1c([N+](=O)[O-])cc(C(F)(F)F)cc1[N+](=O)[O-]	0.843	1.02	0.965	1.02	0.926	0.998	0.968	0.933	1.04	1
COC(=O)C1(O)c2ccccc2-c2ccccc21	0.893	1.03	0.97	1	1.01	0.981	0.984	0.996	0.991	1.03
O=C(O)C(F)(F)C(F)(F)C(F)(F)C(F)(F)C(F)(F)C(F)(F)F	0.965	1.03	1	1.01	1	1	1.02	1.04	1	1.02
CCOC(=O)C(SP(=S)(OC)OC)c1ccccc1 (stereo not given)	0.867	0.974	0.933	0.973	0.986	0.938	0.929	1	1.04	1
COP(=O)(OC)Oc1ccc(S(C)(=O)=O)c(C)c1	0.876	0.971	0.963	0.987	1.01	1	0.981	0.956	0.994	1.01
CC(C)OC(=O)Nc1ccccc1	0.984	1.02	1.02	1.07	1.12	1.01	0.98	0.988	1.05	1.02
O=C(O)c1ccc(=O)[nH]c1	1.06	1.02	1.01	1.02	0.972	0.984	1.01	1	1.01	0.977
Cc1cc(C(C#N)c2ccc(Cl)cc2)c(Cl)cc1NC(=O)c1cc(I)cc(I)c1O (stereo not given)	0.866	0.184 (active)	0.0125 (active)	0.0106 (active)	0.00703 (active)	0.0104 (active)	0.0176 (active)	0.121 (active)	0.00624 (active)	0.0767 (active)
CCc1nn(C)c(C(=O)NCc2ccc(C(C)(C)C)cc2)c1Cl	1.02	0.94	0.929	0.921	0.725 (active)	0.694 (active)	0.982	0.95	0.972	0.887
CCOP(=S)(OCC)SCS(=O)(=O)CC	1.08	0.96	1.01	0.977	1.09	0.996	0.984	0.951	1.01	1.02
O=C(NC(=O)c1c(F)cccc1F)Nc1ccc(OC(F)(F)C(F)OC(F)(F)F)c(Cl)c1 (stereo not given)	0.979	0.991	1.01	1.03	0.982	0.974	0.997	1	0.985	0.971
CN(C)C(CSC(N)=O)CSC(N)=O.Cl	1.13	0.993	1.04	1.08	1.02	1.06	1.15	1.05	1	1.03
CCN(CC)C(=O)/C(Cl)=C(/C)OP(=O)(OC)OC	1.19	1	0.975	0.921	0.977	0.958	0.979	1.02	0.94	0.967
CCOP(=S)(Oc1cnc(C(C)(C)C)nc1)OC(C)C (stereo not given)	0.912	0.973	0.94	1.02	0.977	1.01	0.974	0.97	1	1.03
CCOP(=S)(OCC)SCSc1ccc(Cl)cc1	1.04	0.954	0.972	0.984	1.09	0.987	0.943	1.03	1	0.963
CC1(C)CN=C(NN=C(/C=C/c2ccc(C(F)(F)F)cc2)/C=C/c2ccc(C(F)(F)F)cc2)NC1	0.911	0.961	0.979	1.03	0.902	1.03	0.991	0.998	0.972	1.09
COP(N)(=S)Oc1ccccc1C(=O)OC(C)C (stereo not given)	1.19	1.02	0.981	0.893	0.979	0.998	0.999	1.03	0.993	0.993

SMILES	growth AUC (Akkermansia muciniphila)	growth AUC (Bacteroides caccae)	growth AUC (Bacteroides clarus)	growth AUC (Bacteroides dorei)	growth AUC (Bacteroides stercoris)	growth AUC [1]	growth AUC (Bacteroides uniformis)	growth AUC [2]	growth AUC (Clostridium difficile)	growth AUC (Collinsella aerofaciens)
NCCO.O=C(O)c1nc(Cl)ccc1Cl	1.02	1.01	1.04	0.987	1.02	1.04	1	1.04	1	1.02
Cc1cc(C(F)(C(F)(F)F)C(F)(F)F)ccc1NC(=O)c1cccc(I)c1C(=O)NC(C)(C)CS(C)(=O)=O	1.06	1.2	1.2	1	0.937	1.02	1.01	1.06	0.92	1.7
CNC(=O)Oc1cccc2c1OC(C)(C)C2	1.1	0.964	1.01	0.999	1.02	0.998	1	0.996	1	1.04
O=C1CCc2cccc3c2N1CC3	1.04	0.874	0.964	0.974	1.14	0.883	0.98	1.03	1.03	0.954
CNC(=O)/C=C(\C)OP(=O)(OC)OC	1.05	1.03	0.991	1.02	1.09	1.01	1.01	0.947	1.04	1.04
COc1cc(OC)nc(Sc2cccc(Cl)c2C(=O)O)n1	1.28	1.01	0.98	0.959	0.977	1.02	0.986	1	1.01	0.964
CC(C)(C)[C@@H](O)[C@H](Oc1ccc(Cl)cc1)n1cncn1	1.06	0.904	1.02	0.953	1.25	0.948	0.975	0.998	1	0.988
C=CCOC(=O)C(C)(C)OC(=O)c1cc(-n2c(=O)cc(C(F)(F)F)n(C)c2=O)ccc1Cl	1.14	0.949	1.01	0.969	1.09	0.974	0.975	0.96	0.964	0.961
CCCCc1c(C)nc(NCC)nc1OS(=O)(=O)N(C)C	1.07	1.01	0.967	0.909	0.895	0.944	0.901	0.996	1.01	0.977
N#Cc1cc(I)c(O)c(I)c1	0.914	0.802	0.76 (active)	0.776	0.939	0.919	0.799 (active)	0.941	0.919	1.04
CC(C)(C)c1ccc(CSc2cnn(C(C)(C)C)c(=O)c2Cl)cc1	0.971	0.95	0.959	0.991	1.07	0.975	0.986	0.97	0.963	0.999
O=C(O)COc1ccccc1	0.969	0.918	0.989	0.944	1.05	1.02	1	1.11	0.988	0.885
COP(=S)(OC)Oc1c(Cl)cc(C)cc1Cl	0.999	0.966	0.993	0.964	0.958	1.01	0.97	0.98	0.985	0.975
O=C(NC(=O)c1c(F)cccc1F)Nc1ccc(Cl)c(Oc2ncc(C(F)(F)F)cc2Cl)c1	1.14	0.985	1.02	1.1	0.98	1.01	1.02	0.917	1.1	1.08
COP(=S)(OC)Oc1ccc(S(C)(=O)=O)c(C)c1	0.98	0.994	1	0.974	1.04	0.994	0.964	0.831	0.985	1.01
Cc1ccccc1C(=O)Nc1cccc(OC(C)C)c1	0.926	1.01	0.992	1	0.993	0.928	0.945	1.02	0.984	1
CC1=C(C(=O)Nc2ccccc2)S(=O)(=O)CCO1	0.915	0.983	0.976	0.977	1.02	0.994	0.981	0.944	0.973	1.02
C=CCOC(Cn1ccnc1)c1ccc(Cl)cc1Cl.O=S(=O)(O)O (stereo not given)	0.744	0.949	0.925	1	0.994	0.931	0.977	0.843	0.884	0.845
CCOP(=S)(OCC)SCCS(=O)(=O)CC	1.05	1.02	1	0.977	1.03	0.99	0.986	1.01	1	0.995
CCc1cc(C)cc(CC)c1-c1c(OC(=O)C(C)(C)C)n2n(c1=O)CCOCC2	1.01	0.906	1	0.992	1.22	1.01	1	0.952	0.944	1

SMILES	growth AUC (Akkermansia muciniphila)	growth AUC (Bacteroides caccae)	growth AUC (Bacteroides clarus)	growth AUC (Bacteroides dorei)	growth AUC (Bacteroides stercoris)	growth AUC [1]	growth AUC (Bacteroides uniformis)	growth AUC [2]	growth AUC (Clostridium difficile)	growth AUC (Collinsella aerofaciens)
OC(Cn1cncn1)(c1ccc(F)cc1)c1ccccc1F (stereo not given)	0.876	0.976	0.971	0.988	1	0.98	0.999	1.21	1	0.985
CN(C)NC(=O)CCC(=O)O	0.948	1	1.01	1.04	1.01	0.998	0.992	1.01	0.991	1
Nc1c(Cl)c(Cl)c(Cl)c(Cl)c1Cl	0.856	0.897	0.935	0.956	0.945	0.968	0.981	0.949	0.988	1
Oc1ccc(Cl)cc1	0.989	0.997	0.952	1.01	0.981	0.997	0.987	0.971	0.981	0.988
C[N+](C)(C)CCCl.[Cl-]	1.06	1.01	1.03	0.983	1.08	1.02	1.01	0.997	1	1.02
Clc1ccc(C2(Cn3cncn3)CC(Br)CO2)c(Cl)c1 (stereo not given)	1.07	0.973	0.982	0.955	0.921	0.961	0.944	0.896	0.978	0.951
O=C(NC(=O)c1c(F)cccc1F)Nc1ccc(Oc2ccc(C(F)(F)F)cc2Cl)cc1F	1.02	1.02	0.984	1.02	1.02	1	0.996	1.05	1.02	1.08
COc1cc(OC)n2nc(S(=O)(=O)Nc3c(Cl)ccc(C)c3Cl)nc2n1	1.05	0.98	0.962	1.06	0.969	0.99	0.964	0.976	1.08	1.11
O=C(Nc1ccccc1-c1ccc(Cl)cc1)c1cccnc1Cl	0.987	0.998	0.986	0.998	1.01	0.958	0.966	1.03	0.998	0.999
Cc1nc(N(C)C=O)nc(OC(=O)N(C)C)c1C	1.01	0.986	0.998	0.985	0.955	0.977	0.971	1	0.963	0.992
COc1ncc(F)c2nc(S(=O)(=O)Nc3c(F)cccc3F)nn12	0.991	1.02	0.985	1.01	1.13	0.974	1	1.01	0.994	1.01
Cc1ccc(-c2c(Cl)nc(C#N)n2S(=O)(=O)N(C)C)cc1	0.913	0.844	0.817	0.904	0.931	0.906	0.639 (active)	1.03	0.96	1.02
CCCCN(CC)C(=O)SCCC	0.957	1.01	1.01	0.972	1.11	0.979	0.976	0.983	1.03	0.982
CCOP(=S)(OCC)SCCSCC	0.992	1.03	1.01	0.973	1.06	1.01	0.973	1.02	0.977	0.972
CNC(=O)CSP(=S)(OC)OC	1.19	1	0.994	0.901	0.954	1.01	1	1.01	0.978	0.974
O=C1C=CC(=O)C=C1	0.97	0.991	0.992	1.01	1.02	1.01	1	1.01	0.997	0.992
CC1CCCCC1NC(=O)Nc1ccccc1 (mixture of isomers)	0.952	1	0.967	0.993	0.973	0.969	0.959	0.898	1.01	0.976
CC(C)OC(=O)C(O)(c1ccc(Br)cc1)c1ccc(Br)cc1	0.997	0.883	0.779 (active)	0.933	0.239 (active)	0.93	0.923	0.96	0.982	0.928
